# HTT-AS act: activators of huntingtin-antisense promoter activity | AID 1508624 | HEK293 HTT-AS promoter firefly luciferase reporter, 24 h; response scale: percent change from vehicle, -100% = no light | Potency, µM (titrated, usually from 57.5 µM), for inactives: at the highest dose activity change, positive = activation, usual class: activators | actives 0.24% (n = 48,000); note: potency is the fitted concentration of half-maximal effect; nearly all actives have a fitted effect of over 55% in size
#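 Firefly luciferase signal from promoter-reporter HEK293 cells was scaled between vehicle (0%) and zero RLU (-100%). Compounds were tested at final concentrations of up to 57.5 uM over 24 h at 37 degrees C. PTC124 at 50 uM final served as control inhibitor.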
# GALK inhibitor: inhibits human galactokinase | 44,000 tested, under 10 active | recombinant GALK, Kinase-Glo ATP luminescence, 1 h | Potency, µM (doses to about 57.5 µM), without a hit: top-dose activity, negative = inhibition, most hits filed as inhibitors;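 note: plate controls were full GALK reaction for no effect and reaction lacking GALK for full effect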
#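 Human GALK (5 nM) was incubated with 35 uM ATP and 100 uM galactose in 20 mM HEPES pH 8.0 with MgCl2, NaCl, DTT and BSA for 1 h at room temperature. Remaining ATP was measured by Kinase-Glo Plus luminescence.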
# GPR32 ag: GPR32 (DRV1) agonism, beta-arrestin recruitment; O75388; CHO-K1 GPR32 beta-arrestin PathHunter luminescence, 90 min; zero percent set by DMSO-only wells; activation, % at 76.9 µM; actives 2.5% (n = 48,000); AID 1346428;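 active = activation of at least 60% and not above a set upper limit, about 1 call in 100 departs from these limits; inconclusive = activation of 40% to 60%, or above that upper limit; inactive = activation under 40%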; note: 0% is about no effect
# Target sequence (O75388 whole entry, looked up): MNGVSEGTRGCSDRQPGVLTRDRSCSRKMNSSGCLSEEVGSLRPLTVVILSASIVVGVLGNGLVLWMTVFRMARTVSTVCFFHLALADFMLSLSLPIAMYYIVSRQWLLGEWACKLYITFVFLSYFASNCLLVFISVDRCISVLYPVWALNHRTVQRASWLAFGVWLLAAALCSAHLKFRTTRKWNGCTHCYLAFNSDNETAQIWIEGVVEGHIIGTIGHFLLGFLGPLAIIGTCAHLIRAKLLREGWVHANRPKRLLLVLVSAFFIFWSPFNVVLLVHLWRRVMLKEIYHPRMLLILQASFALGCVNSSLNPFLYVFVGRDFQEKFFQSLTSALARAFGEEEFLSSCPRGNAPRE
#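 Using DMSO wells as EC0, agonist-induced signal was taken as chemiluminescence from beta-Gal reconstituted upon beta-arrestin recruitment to GPR32 in CHO-K1 cells after 90 min compound treatment.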
# TSG101-PTAP inh: blocks PTAP binding to human TSG101, validation. Q99816. Fluorescence polarization, FITC-PTAP peptide/Tsg101, 20 min. Potency, µM (top dose mostly 115 µM), usual class: inhibitors. 44,000 tested, under 10 active. AID 1347069; note: potency is the fitted concentration of half-maximal effect; 0% is about no effect
#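 Steps: Tsg101 binding domain (10 uM final) in HEPES pH 7.5/NaCl/Tween 20/EDTA/TCEP; add compound; add FITC-PTAP peptide (50 nM final); incubate 20 min r.t.; read polarization.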
# HTT prom inh: inhibits huntingtin promoter activity; HEK293 HTT promoter firefly luciferase reporter, 24 h; Potency, µM (top dose mostly 57.5 µM), inactives show top-dose activity change, negative = inhibition, usual class: inhibitors; actives 0.93% (n = 48,000); AID 1508623; note: potency is the fitted concentration of half-maximal effect; nearly all actives have a fitted effect of over 50% in size
#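 HEK293 cells carrying firefly luciferase reporters were seeded at 2,500 per well in Opti-MEM and cultured for 24 h. They were then treated with compounds at up to 57.5 uM final for 24 h at 37 degrees C before Dual-Glo luminescence readout.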
# B2AR arrestin ag: agonists recruiting beta-arrestin to human beta2-adrenergic receptor; P07550; HTLA Tango cells, beta-arrestin recruitment, luciferase luminescence, 18 h; Potency, µM (titrated, usually from 46.1 µM), usual class: activators; 44,000 tested, under 10 active; AID 1347077;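 note: potency is the fitted concentration of half-maximal effect; 0% = DMSO and full agonism = EC100 isoproterenol or metaproterenol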
#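 Ligand-induced beta-arrestin recruitment to recombinant beta2-AR is measured via a tTA-driven luciferase reporter in Tango cells after 18 hr compound exposure at 37 degrees C. Concentrations span up to 46 microM.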
# The depositor's hits bear a star; i = inactive; ? = inconclusive; nt = no result given; [ ] = another dose, or the depositor's remark. This is a sample that favours compounds with a hit; in the whole collection about 3.6% have one here. Unless noted, calls come from the whole dose curve; as a rule, active = well fitted curve in the direction sought with a large enough effect; inconclusive = small, poorly fitted or top-dose-only effect, or another doubt; inactive = no such curve, though single readings can be large; an effect the other way counts as inactive or inconclusive.
SMILES,HTT-AS act,GALK inhibitor,GPR32 ag,TSG101-PTAP inh,HTT prom inh,B2AR arrestin ag
CCc1ccc(CNC(=O)C2CCN(C(=O)c3ccc(-n4c(C)cc5ccccc54)s3)CC2)cc1,-80%,-1%,-14,i,?,i
NC(=O)NS(=O)(=O)c1ccc(Cl)cc1,2%,nt,40,nt,5%,nt
COc1ccc(CNC(=O)Cn2nc(N3CCN(c4ccccc4)CC3)ccc2=O)c(OC)c1,-6%,0%,10,i,4%,i
Cn1nc(-c2ccc(N3CCCCC3)c(NC(=O)c3ccc(Cl)cc3)c2)c2ccccc2c1=O,16%,3%,0,i,-9%,i
Cc1ccc(C(=O)Nc2cc3cc(Cl)ccc3oc2=O)cc1,-19%,0%,62*,i,-10%,i
Cc1ccccc1Nc1c(-c2c[nH]c3ccccc23)nc2cccc(C)n12,?,2%,63*,i,22%,i
CC1CCN(C(=O)c2cc(-c3ccc(Cl)cc3)on2)CC1,2µM*,-5%,13,i,74%,i
CC(C)CC(=O)OCc1cc(=O)n2nc(C3CCCCC3)sc2n1,17%,-1%,71*,i,-5%,i
COc1ccc(C(=O)c2sc3nc(-c4ccc(F)cc4)ccc3c2N)cc1,-9%,-1%,98*,i,8%,i
O=C1NC(c2ccccc2)(c2ccccc2)C(=O)N1COP(=O)(O)O,0%,nt,-1,nt,8%,nt
Cc1nc(Nc2n[nH]c3c2CN(C(=O)N[C@H](CN(C)C)c2ccccc2)C3(C)C)c2sccc2n1,?,nt,nt,nt,-23%,nt
CC(=O)c1c(C)oc2c1cc(NS(=O)(=O)c1ccc(Br)cc1)c1ccccc12,-39%,-1%,80*,i,?,i
CCOc1ccc(NC(=O)Cn2c(=O)oc3cc(S(=O)(=O)N4CCC(C)CC4)ccc32)cc1,-49%,-9%,117*,i,10µM*,i
CCN(CC)c1ncnc2c1cnn2-c1cc(Cl)ccc1C,6%,-4%,72*,i,-16%,i
Cc1ccc(NC(=O)c2cc(S(=O)(=O)N3CCOCC3)c(Cl)cc2Cl)cc1,-52%,-4%,84*,i,?,i
Cc1cc2ccccc2n1-c1ccc(C(=O)N2CCC(C(=O)NCc3ccc(Cl)cc3)CC2)s1,-39%,-1%,-13,i,14µM*,i
CCCCOC(=O)CCCCCCCCC(=O)OCCCC,2%,nt,-11,nt,7%,nt
COc1ccc(-c2cc(C(=O)Nc3ccn(Cc4ccc(C)cc4)n3)no2)cc1OC,nt,3%,78*,i,nt,i
CCc1c(C)sc2c1CCN(Cc1cccc(OC)c1)C2c1ccccc1 (stereo not given),-32%,-5%,61*,i,?,i
COc1cc(F)c(C(C)C)cc1-c1ccc(C(F)(F)F)cc1CN1C(=O)O[C@H](c2cc(C(F)(F)F)cc(C(F)(F)F)c2)[C@@H]1C,-20%,nt,nt,nt,-9%,nt
Cc1cc(OCCOCC[N+](C)(C)Cc2ccccc2)ccc1C(C)(C)CC(C)(C)C,-49%,nt,6,nt,?,nt
CN(C(=O)c1ccc(F)cc1C(F)(F)F)C1CCN(c2nnc(-c3ccnn3C)c3ccccc23)CC1,-37%,nt,nt,nt,?,nt
COc1cccc(-c2nnc(SCC(=O)N(C)C3CCCCC3)o2)c1,1%,6%,72*,i,8%,i
Cc1ccc2nc(-c3ccccn3)c(Nc3ccccc3C)n2c1,-75%,3%,-107,i,35µM*,i
CCC(C)NC(=O)CSCc1nc(-c2ccc(C)cc2)oc1C (stereo not given),-19%,-2%,-3,i,?,i
SMILES,HTT-AS act,GALK inhibitor,GPR32 ag,TSG101-PTAP inh,HTT prom inh,B2AR arrestin ag
CCc1ccc(NC(=O)Cn2c(=O)oc3cc(S(=O)(=O)NCc4ccccc4)ccc32)cc1,-38%,-3%,73*,i,?,i
CCOC(=O)c1cc(C)n(CC2CCC(C(=O)Nc3ccc(Cl)cc3)CC2)c1C (stereo not given),-93%,-3%,-3,i,4µM*,i
COc1ccc(C(=O)Nc2ccccc2)cc1S(=O)(=O)Nc1ccc(Br)cc1,-18%,0%,90*,i,-26%,i
Cc1cc(C)cc(NC(=O)C(=O)NCCc2sc(-c3cccc(F)c3)nc2C)c1,-9%,3%,3,i,-17%,i
COc1ccc(/C=C/C(=O)Nc2nc(-c3cccs3)ns2)cc1OC,-35%,-8%,29,i,?,i
CCc1nn(C(C)C(=O)N2CCN(c3ccccc3)CC2)c(=O)c2cc3occc3n12 (stereo not given),-31%,-2%,-22,i,-29%,i
O=C1CCc2ccc(OCCCCN3CCN(c4cccc(Cl)c4Cl)CC3)cc2N1,-10%,nt,90*,nt,-9%,nt
CCCCCN=C(N)NN=Cc1c[nH]c2ccc(OC)cc12,-27%,nt,nt,nt,-31%,nt
CCCCCCCC(=O)[O-].CCCCCCCC(=O)[O-].[Zn+2],-1%,nt,35,nt,6%,nt
CC(C)OC(=O)c1cc(C(=O)OC(C)C)cc([N+](=O)[O-])c1,-7%[116 µM],nt,8,nt,3%[116 µM],nt
COc1cccc(CCc2ccccc2OCC(CN(C)C)OC(=O)CCC(=O)O)c1 (stereo not given),-18%,nt,95*,nt,-2%,nt
COc1ccc(Cl)cc1NC(=O)COc1cccc2c(=O)n(C)ccc12,-7%,-1%,-3,i,0%,i
Cn1c(SCc2ccc(F)cc2)nc2ccc(C(=O)NCc3ccc(Cl)cc3)cc21,-45%,-2%,-2,i,?,i
Cc1ccc(-c2nc(C)c(CCNS(=O)(=O)c3ccc(F)c(C(F)(F)F)c3)s2)cc1,-12%,1%,63*,i,-15%,i
COc1ccc(NC(=O)C2CCN(S(=O)(=O)c3ccc4c(c3)CCCC(=O)N4)CC2)c(OC)c1,-23%,1%,-6,i,-28%,i
Cc1cc(Nc2nc(N[C@@H](C)c3ccc(F)cc3)c(C#N)cc2F)n[nH]1,-2%,nt,nt,nt,?,nt
CCCOc1ccn2c(C(C)=O)cc(-c3ccccc3S(C)(=O)=O)c2c1,nt,nt,nt,nt,2%,nt
Cc1ccccc1Nc1c(-c2ccc(Cl)s2)nc2cccc(C)n12,?,1%,61*,i,0%,i
O=S(=O)(c1ccc(Cl)cc1)N1CCC(c2ccncc2)CC1,-8%,-1%,-4,i,-7%,i

# High-throughput results as filed in PubChem.
